Experimental data as given in PubChem BioAssay (NCATS).
Inconclusive results are not listed. Entries that show only a call come without a potency. Activity calls are given as the source filed them. The call rests on the fitted dose curve; in most records, active means well fitted curve in the direction sought with a large enough effect; inconclusive means small, poorly fitted or top-dose-only effect, or another doubt; inactive means no such curve, though single readings can be large; an effect the other way counts as inactive or inconclusive.

Columns and labels:
[1] = P-glycoprotein substrates identified in KB-3-1 adenocarcinoma cell line, qHTS therapeutic library screen (AID 1346986); conditions: KB-3-1 parental cells viability, CellTiter-Glo, 72 h; at 44.5 µM (top of the series); further: nearly all actives have a fitted effect of over 60% in size
Outline: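 Compounds were tested in dose-response against KB-3-1 and KB-8-5-11 cells at 37 degree C for 72 h, and viability was measured by luminescence. AC50 values came from curve fitting with class-based activity calls.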

[2] = P-glycoprotein substrates identified in KB-8-5-11 adenocarcinoma cell line, qHTS therapeutic library screen (AID 1346987); conditions: KB-8-5-11 (P-gp overexpressing) viability, CellTiter-Glo, 72 h; series mostly up to 44.5 µM; further: nearly all actives have a fitted effect of over 65% in size; further: potency means the concentration at half of the fitted maximal effect
Outline: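 KB-8-5-11: colchicine-selected sub-line of KB-3-1 over-expressing P-gp; assay medium lacked colchicine. 72 h drug exposure at 37 degree C, CellTiter-Glo.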

[3] = qHTS assay to identify small molecule inhibitors of chordoma cells - UCH-2 (AID 1259356); conditions: UCH-2 chordoma viability, CellTiter-Glo ATP luminescence, 48 h; series mostly up to 46.1 µM
[4] = Identifying Small Molecule Inhibitors of Pancreatic Cancer Stem Cells (A2780, Spheroid) (AID 1259357); conditions: A2780 spheroid viability;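 further: potency means the concentration at half of the fitted maximal effect; compound exposure lasted 48 h before the ATP luminescence read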
Outline: (§1)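 Monolayer and spheroid cultures are compared. Spheroids form over 14 days in stem cell medium on hydrogel-coated low-attachment plates, then are exposed to compound for 48 h before CellTiter-Glo luminescence.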

[5] = Identifying Small Molecule Inhibitors of Pancreatic Cancer Stem Cells (SN12C, Adherent) (AID 1259358); conditions: viability/growth inhibition;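 further: potency means the concentration at half of the fitted maximal effect; cell survival measured after 48 h of compound exposure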
Outline: as §1

[6] = Identifying Small Molecule Inhibitors of Pancreatic Cancer Stem Cells (Panc1, Spheroid) (AID 1259359); conditions: Panc1 spheroid cancer stem cell viability;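 further: potency means the concentration at half of the fitted maximal effect; compound exposure lasted 48 h before reading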
Outline: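 Luminescent ATP readout (CellTiter-Glo) quantifies surviving cells after a 48 h drug incubation. Normalization uses DMSO wells as no inhibition and media-only wells as full inhibition; bortezomib served as positive control.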

SMILES: CCCCS(=O)(=O)N[C@@H](Cc1ccc(OCCCCC2CCNCC2)cc1)C(=O)O
- outcome [1]: inactive
- Potency [2]: inactive

SMILES: NC[C@H]1O[C@H](O[C@H]2[C@H](O)[C@@H](O[C@H]3O[C@H](CO)[C@@H](O)[C@H](N)[C@H]3O)[C@H](N)C[C@@H]2N)[C@H](N)[C@@H](O)[C@@H]1O
- Potency [2]: inactive

SMILES: COC(=O)C1=C(C)NC(C)=C(C(=O)O[C@@H]2CCCN(Cc3ccccc3)C2)[C@@H]1c1cccc([N+](=O)[O-])c1
- Potency [2]: 20600 nM (active)

SMILES: CCCC(=O)O[C@]1(C(=O)CO)CC[C@H]2[C@@H]3CCC4=CC(=O)CC[C@]4(C)[C@H]3[C@@H](O)C[C@@]21C
- Potency [3]: inactive
- Potency [2]: inactive

SMILES: CC(=O)Oc1ccc(C(c2ccc(OC(C)=O)cc2)c2ccccn2)cc1
- Potency [3]: inactive
- Potency [2]: inactive

SMILES: CC(O)(P(=O)(O)O)P(=O)(O)O
- Potency [3]: inactive
- Potency [2]: inactive

SMILES: Cc1ccc(Nc2c(F)cccc2Cl)c(CC(=O)O)c1
- Potency [2]: inactive

SMILES: O=c1[nH]c(=O)n([C@H]2CCCO2)cc1F
- Potency [2]: inactive

SMILES: C=CCc1ccc(O)c(OC)c1
- Potency [3]: inactive
- Potency [2]: inactive

SMILES: Oc1ccc(O)cc1
- Potency [3]: inactive
- Potency [2]: inactive

SMILES: CCOc1ccc2nc3cc(N)ccc3c(N)c2c1
- Potency [3]: inactive
- Potency [2]: inactive

SMILES: Cc1cc2c(cc1CC(=O)c1sccc1S(=O)(=O)Nc1onc(C)c1Cl)OCO2
- Potency [2]: inactive

SMILES: Nc1ccn([C@@H]2O[C@H](CO)[C@@H](O)C2(F)F)c(=O)n1
- Potency [4]: 481 nM (active)
- Potency [5]: 54 nM (active)
- Potency [6]: 17.1 nM (active)

SMILES: CC(O)C(=O)O (stereo not given)
- Potency [3]: inactive
- Potency [2]: inactive

SMILES: Cc1onc(-c2c(Cl)cccc2Cl)c1C(=O)N[C@@H]1C(=O)N2[C@@H]1SC(C)(C)[C@@H]2C(=O)O
- Potency [2]: inactive
